Bioassay records deposited in PubChem by National Center for Advancing Translational Sciences (NCATS).
Only some compounds are listed: those with a hit (about 10% of all), similar ones and a draw of the others.
GLS inh: inhibitors of human glutaminase (GLS). Potency, µM (series often up to 45.5 µM), without a hit: top-dose activity change, negative = inhibition, hits mostly inhibitors. actives 0.21% (n = 410,000). GLS enzymatic activity, qHTS titration; also: % is scaled to controls: 0 for no effect and ±100 for the full control effect
Target sequence (O94925 whole entry, looked up): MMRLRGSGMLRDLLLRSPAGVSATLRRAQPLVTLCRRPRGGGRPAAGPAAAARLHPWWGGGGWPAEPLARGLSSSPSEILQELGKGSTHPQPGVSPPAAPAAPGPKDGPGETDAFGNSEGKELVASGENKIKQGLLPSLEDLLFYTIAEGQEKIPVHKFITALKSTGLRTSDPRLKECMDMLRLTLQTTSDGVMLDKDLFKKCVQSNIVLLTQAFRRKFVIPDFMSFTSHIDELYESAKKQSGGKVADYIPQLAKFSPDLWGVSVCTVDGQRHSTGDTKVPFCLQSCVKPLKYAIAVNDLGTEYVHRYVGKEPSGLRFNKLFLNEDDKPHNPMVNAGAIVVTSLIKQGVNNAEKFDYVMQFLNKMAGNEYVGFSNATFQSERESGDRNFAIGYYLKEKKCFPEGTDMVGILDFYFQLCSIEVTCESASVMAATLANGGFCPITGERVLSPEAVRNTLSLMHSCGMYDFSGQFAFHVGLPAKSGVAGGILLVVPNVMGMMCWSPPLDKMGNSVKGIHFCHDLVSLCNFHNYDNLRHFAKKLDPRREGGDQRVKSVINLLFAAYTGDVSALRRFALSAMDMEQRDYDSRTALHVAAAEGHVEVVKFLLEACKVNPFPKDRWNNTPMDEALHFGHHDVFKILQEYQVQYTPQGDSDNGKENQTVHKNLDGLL
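Two-point fluorescence kinetic (t0, 30 min RT) for hKGA; glutamate detected via glutamate oxidase–HRP–Amplex Red. Substrate: 1 mM L-glutamine solution; buffer 45 mM KH2PO4, pH 8.2.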
HP1b binding inh: HP1-beta chromodomain-methylated histone interaction inhibition; P83916; AlphaScreen HP1-beta / biotin-H3K9me3 peptide binding; Potency, µM (titrated, usually from 114 µM), without a hit: top-dose activity change, negative = inhibition, actives largely listed as inhibitors; actives 0.56% (n = 390,000); AID 540317; also: nearly all actives have a fitted effect of over 70% in size
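HP1-beta protein (50 nM final) preincubated 30 min at room temperature with biotinylated H3(1-18)K9me3 peptide (50 nM) in PBS pH 7.4, 0.01% Tween-20, then compound added for 30 min. AlphaScreen streptavidin donor/nickel chelate acceptor beads (10 ug/mL final), 30 min dark, luminescence read.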
BAZ2B block: inhibitors of human BAZ2B bromodomain; Q9UIF8; AlphaScreen BAZ2B-H3K14Ac peptide displacement; Potency, µM (doses to about 114 µM), for inactives: top-dose activity change, negative = inhibition, hits mostly inhibitors; actives 4.4% (n = 360,000); AID 504333; also: % is scaled to controls: 0 for no effect and ±100 for the full control effect; nearly all actives have a fitted effect of over 60% in size
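BAZ2B 50 nM plus b-H3(5-23)K14Ac 50 nM, PBS pH 7.4/0.01% Tween-20, 30 min RT; compound added (max 110 uM), 30 min RT; streptavidin donor/Ni-chelate acceptor beads 10 ug/mL final, 20 min dark; AlphaScreen read.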
L3MBTL1 inh: L3MBTL1 (human) inhibition | Q9Y468 | AlphaScreen L3MBTL1–H3K9me1 peptide binding | Potency, µM (doses to about 57.1 µM), inactives show top-dose activity, negative = inhibition, actives largely listed as inhibitors | actives 0.66% (n = 230,000) | AID 485360; also: % is scaled to controls: 0 for no effect and ±100 for the full control effect; nearly all actives have a fitted effect of over 60% in size
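L3MBTL1 (50 nM) pre-complexed 30 min with biotinylated H3(1-15)K9me1 peptide (75 nM), then compounds added for 30 min at room temperature; AlphaScreen streptavidin donor/nickel chelate acceptor beads (10 ug/mL final) read after 30 min dark incubation.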
JMJD2A Tudor inh: inhibitors of human JMJD2A Tudor domain. AlphaScreen JMJD2A-Tudor / H3K4me3 peptide binding. Potency, µM (titrated, usually from 114 µM), without a hit: at the top dose activity change, negative = inhibition, usual class: inhibitors. O75164. actives 4.4% (n = 390,000); also: % is scaled to controls: 0 for no effect and ±100 for the full control effect; nearly all actives have a fitted effect of over 50% in size
G9a block: inhibitors of human histone lysine methyltransferase G9a | Q96KQ7 | Potency, µM (titrated, usually from 102 µM), without a hit: at the highest dose activity, negative = inhibition, most hits filed as inhibitors | actives 8.8% (n = 350,000) | G9a H3K9 monomethylation, AlphaScreen, 2 h; also: % is scaled to controls: 0 for no effect and ±100 for the full control effect; nearly all actives have a fitted effect of over 75% in size
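Enzyme 20 nM + cpd, 15 min RT; add b-H3K9 pep 500 nM / SAM 20 uM; 2 h RT; anti-H3K9me1 Ab 0.5 ug/mL + SA donor / anti-rabbit acceptor beads 20 ug/mL each, 10 min; AlphaScreen read.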
Starred values were filed as active, the others as inactive; [ ] = another dose, or the depositor's remark. Calls follow the shape of the dose curve; as a rule, active = well fitted curve in the direction sought with a large enough effect; inconclusive = small, poorly fitted or top-dose-only effect, or another doubt; inactive = no such curve, though single readings can be large; an effect the other way counts as inactive or inconclusive. Potency is read from the fitted curve at half-maximal effect.

`O=C(COC(=O)[C@H](Cc1ccccc1)NC(=O)c1cccs1)Nc1c(Cl)cccc1Cl` gave GLS inh 1%, HP1b binding inh 24%, BAZ2B block -2%, L3MBTL1 inh 5%, JMJD2A Tudor inh -17% and G9a block 50µM*.
`CN(C)c1ccc(NC(=S)c2ccc3ccccc3n2)cc1` gave GLS inh -24%, HP1b binding inh 41%, BAZ2B block 2.5µM*, JMJD2A Tudor inh -12% and G9a block 2µM*.
Screening COc1ccccc1C1C=C(c2ccc(Cl)cc2)Nc2nc(NS(C)(=O)=O)nn21 (stereo unspecified) returned BAZ2B block 3%, L3MBTL1 inh 4% and G9a block 50µM*.
O=C(O)c1cc(-c2ccccn2)n[nH]1 was read as HP1b binding inh 37%, BAZ2B block 45µM*, L3MBTL1 inh 1%, JMJD2A Tudor inh -1% and G9a block -48%.
For CCC(C)NC(=O)c1c(N)n(/N=C/c2ccccn2)c2nc3ccccc3nc12 (stereo unspecified) the results were GLS inh 0%, HP1b binding inh 16%, BAZ2B block -37%, L3MBTL1 inh -11%, JMJD2A Tudor inh -34% and G9a block 50µM*.
Cc1ccc(C(C)C)c(OCC(=O)Nc2ccccc2N2CCN(C)CC2)c1 was read as GLS inh 4%, HP1b binding inh -19%, BAZ2B block inconclusive, L3MBTL1 inh -25%, JMJD2A Tudor inh inconclusive and G9a block -4%[12.7 µM].
For COc1cccc(CNS(=O)(=O)c2ccc(N3CCCCS3(=O)=O)cc2)c1 the results were GLS inh -5%, HP1b binding inh 38%, BAZ2B block -9%, JMJD2A Tudor inh -9% and G9a block 0%[12.7 µM].
Screening Cc1ccc(NC(=O)CSc2nc(-c3ccco3)nc3cc(=O)[nH]n23)cc1C returned GLS inh -23%, HP1b binding inh 28%, BAZ2B block 40µM*, JMJD2A Tudor inh -34% and G9a block inconclusive.
COc1ccccc1N1CCN(C(=O)COc2cccc3ccccc23)CC1 was read as GLS inh -2%, HP1b binding inh 18%, BAZ2B block -29%, JMJD2A Tudor inh -23% and G9a block 28%.
`CC(=O)Nc1cccc(C(=O)OC(C)C(=O)Nc2ccc(S(=O)(=O)N3CCCC3)cc2)c1` (stereo unspecified) gave GLS inh 0%, HP1b binding inh 22%, BAZ2B block 11%, L3MBTL1 inh 2%, JMJD2A Tudor inh -3% and G9a block 50µM*.
Screening COc1cccc([C@H]2Nc3ccc(S(=O)(=O)Nc4cc(C)ccc4C)cc3[C@H]3C=CC[C@H]32)c1 returned GLS inh inconclusive, HP1b binding inh 7%, BAZ2B block -32%, JMJD2A Tudor inh -34% and G9a block 13µM*.
For CNC(=O)c1cccc(-n2c(C)nc3cccnc32)c1C the results were GLS inh -4%, HP1b binding inh 40%, BAZ2B block 0%, JMJD2A Tudor inh 7% and G9a block 4%[59 µM].
For O=C1C(=O)N(Cc2ccncc2)C(c2ccccc2F)/C1=C(\O)c1ccc2c(c1)OCCO2 (stereo unspecified) the results were GLS inh -2%, HP1b binding inh 26%, BAZ2B block -28%, JMJD2A Tudor inh -23% and G9a block 40µM*.
Screening O=C(N/N=C(\c1ccccc1)c1ccccn1)c1ccccc1Cl returned GLS inh 0%, HP1b binding inh 9%, BAZ2B block -12%, JMJD2A Tudor inh -34% and G9a block 50%.
Screening N#Cc1c2n(c(=S)n(-c3ccc(OC(F)F)cc3)c1=O)CCCCC2 returned GLS inh -3%, HP1b binding inh 22%, BAZ2B block -15%, JMJD2A Tudor inh -18% and G9a block -17%[59 µM].
For O=C1c2ccccc2C(=O)C1c1ccc(Cl)cc1 the results were GLS inh 0%, HP1b binding inh 9%, BAZ2B block inconclusive, JMJD2A Tudor inh -19% and G9a block 45µM*.
For COc1ccc2[nH]cc(CCNC(C)=O)c2c1 the results were GLS inh -1%, HP1b binding inh 11%, JMJD2A Tudor inh -19% and G9a block 0%[59 µM].
For Cc1ccc(NC(=O)c2cc(C)nc3c2c(C)nn3-c2cccc(Cl)c2C)c(C)c1 the results were GLS inh -2%, HP1b binding inh 11%, BAZ2B block 9%[57.1 µM], JMJD2A Tudor inh -9% and G9a block 1%[59 µM].
`Cc1nc2c(c(C)c1CCC(=O)Nc1ccc(F)cc1)c(=O)n(C)c(=O)n2C` gave GLS inh -12%, HP1b binding inh 46%, BAZ2B block -12%, JMJD2A Tudor inh 0% and G9a block 12%[59 µM].
COc1cccc(OC)c1C(=O)N1CCN(Cc2ccc3c(c2)OCO3)CC1 was read as GLS inh 2%, HP1b binding inh 45µM*, BAZ2B block 50µM*, L3MBTL1 inh 2%, JMJD2A Tudor inh 5µM* and G9a block 14µM*.
For Cc1ccc(S(=O)(=O)/N=C/c2c(O)ccc3ccccc23)cc1 the results were GLS inh 22%, HP1b binding inh -10%, BAZ2B block -9%, L3MBTL1 inh -7%, JMJD2A Tudor inh inconclusive and G9a block 4µM*.
`COc1ccc(C(=S)Nc2ccc(N(C)C)cc2)cc1` gave GLS inh 30%, HP1b binding inh inconclusive, BAZ2B block inconclusive, JMJD2A Tudor inh inconclusive and G9a block inconclusive.
COc1ccccc1OCCn1c(=S)[nH]c2ccccc21 was read as GLS inh 23%, HP1b binding inh 1%, BAZ2B block 1%, L3MBTL1 inh -6%, JMJD2A Tudor inh inconclusive and G9a block 8.9µM*.
`Cc1nc(-c2ccccc2)sc1C(=O)O` gave GLS inh 5%, HP1b binding inh -9%, BAZ2B block -23%, L3MBTL1 inh -1%, JMJD2A Tudor inh inconclusive and G9a block inconclusive.
`COC(=O)C1=C(O)/C(=C\c2ccc(CNS(=O)(=O)c3ccccc3)o2)N=C1C` gave GLS inh -14%, HP1b binding inh -12%, BAZ2B block -11%, L3MBTL1 inh inconclusive, JMJD2A Tudor inh inconclusive and G9a block inconclusive.
`Cc1cc(C)n(-c2nnc(C)n2/N=C/c2ccco2)n1` gave GLS inh 15%, HP1b binding inh 24%, BAZ2B block 10%, JMJD2A Tudor inh -12% and G9a block 7%.
